Results: the supplement of paper PMC6555819

Legend:
Assay in all cases: PBM binding z-score (relative to random genomic background probes); higher = stronger binding; sequences stand for … in GC…GCGATTGACAGCGTAGAATGAAGG
[1] = tested on: FXR:RXRa (NR concentration 270 nM, RXRa partner concentration 90 nM)
Procedure, shortened: (§1)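 Binding z-scores take random background probes as their reference. They come from custom Agilent 4×180K protein-binding microarrays incubated 1 h with ligand-free nuclear receptor dimers, with antibodies against each partner (one per run) detecting binding. Scanned fluorescence was regression-normalized.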

[2] = tested on: LXRa:RXRa (NR concentration 270 nM, RXRa partner concentration 90 nM)
Procedure, shortened: as §1

[3] = tested on: LXRa homodimer (NR concentration 270 nM)
Procedure, shortened: as §1

[4] = tested on: LXRb:RXRa (NR concentration 270 nM, RXRa partner concentration 90 nM)
Procedure, shortened: as §1

[5] = tested on: LXRb homodimer (NR concentration 270 nM)
Procedure, shortened: as §1

[6] = tested on: PPARa:RXRa (NR concentration 270 nM, RXRa partner concentration 90 nM)
Procedure, shortened: as §1

[7] = tested on: PPARg:RXRa (NR concentration 180 nM, RXRa partner concentration 90 nM)
Procedure, shortened: as §1

[8] = tested on: PPARg:RXRa 270nM:90nM, anti-RXR (NR concentration 270 nM, RXRa partner concentration 90 nM)
Procedure, shortened: as §1

[9] = tested on: PPARg:RXRa 30nM:10nM, anti-RXR (NR concentration 30 nM, RXRa partner concentration 10 nM)
Procedure, shortened: as §1

[10] = tested on: PPARg:RXRa 90nM:30nM, anti-RXR (NR concentration 90 nM, RXRa partner concentration 30 nM)
Procedure, shortened: as §1

[11] = tested on: PPARg:RXRa DBDmut IVT, anti-RXR (DBD mutation: RXRa K156A/R161A, NR concentration 270 nM, RXRa partner concentration 90 nM)
Procedure, shortened: as §1

[12] = tested on: PPARg:RXRa IVT, anti-PPARg (NR concentration 270 nM, RXRa partner concentration 90 nM)
Procedure, shortened: as §1

[13] = tested on: PPARg DBDmut:RXRa IVT, anti-PPARg (DBD mutation: PPARg1 K132A/R137A, NR concentration 270 nM, RXRa partner concentration 90 nM)
Procedure, shortened: as §1

[14] = tested on: PPARg DBDmut IVT, anti-PPARg (DBD mutation: PPARg1 K132A/R137A, NR concentration 270 nM)
Procedure, shortened: as §1

[15] = tested on: PPARg homodimer (NR concentration 180 nM)
Procedure, shortened: as §1

[16] = tested on: PXR:RXRa (NR concentration 270 nM, RXRa partner concentration 90 nM)
Procedure, shortened: as §1

[17] = tested on: PXR homodimer (NR concentration 270 nM)
Procedure, shortened: as §1

[18] = tested on: RARa:RXR (NR concentration 270 nM, RXRa partner concentration 90 nM)
Procedure, shortened: as §1

[19] = tested on: RARa homodimer (NR concentration 270 nM)
Procedure, shortened: as §1

[20] = tested on: RARb:RXRa (NR concentration 270 nM, RXRa partner concentration 90 nM)
Procedure, shortened: as §1

Sequence	PBM binding z-score [1]	PBM binding z-score [2]	PBM binding z-score [3]	PBM binding z-score [4]	PBM binding z-score [5]	PBM binding z-score [6]	PBM binding z-score [7]	PBM binding z-score [8]	PBM binding z-score [9]	PBM binding z-score [10]	PBM binding z-score [11]	PBM binding z-score [12]	PBM binding z-score [13]	PBM binding z-score [14]	PBM binding z-score [15]	PBM binding z-score [16]	PBM binding z-score [17]	PBM binding z-score [18]	PBM binding z-score [19]	PBM binding z-score [20]
CCTACTGGGCCAAAGGCCATTGATTCCAATGCTC	-0.204	-0.344	-0.23	-0.115	-0.699	3.51	7.53	7.54	6.63	7.44	3.67	4.27	-1.16	-0.289	0.544	-0.131	-0.371	0.0662	-0.609	0.924
ATCGAAATGTCGTGAGGTGAGTATACAGAAAGGC	0.101	-0.0819	-0.191	-0.0754	-0.00242	-0.0374	0.546	-0.0357	-0.12	0.0916	-0.876	0.356	1.2	0.426	-0.35	-0.158	-0.418	0.27	-0.172	0.61
ACTAGGTGGTCAGCTGAGGTCACACACAATTCGG	3.12	3.37	2.31	3.52	-0.173	3.87	2.43	2.63	0.956	2.14	1.21	3.02	0.296	0.306	1.93	5.62	1.01	4.73	0.58	3.78
ATCGAAACGTCGTGAGGTGAGTATACAGAAAGGC	-0.206	-0.348	-0.532	-0.359	-0.538	-0.0386	0.851	-0.286	-0.051	0.0788	-0.959	0.149	1.07	-0.047	-0.199	-0.306	-0.433	0.0512	-0.494	-0.0846
CAAAGTAGGTCAAGAGGTCAAAGTCCGCTTCCCG	7.25	6.52	6.36	5.69	2.34	6.74	10.3	8.87	7.55	9.17	8.4	8.84	1.65	1.18	5.39	6.22	3.31	7.83	2.53	5.55
CCTAGTTGGTCAGGAGGTCACAAACCGGATATGA	3.32	2.85	1.66	3.16	0.659	3.98	3.09	3.7	1.19	2.73	1.35	3.19	0.681	-0.00546	3.21	3.77	1.38	4.45	2.04	3.37
GATACAGGGTCAATGCCAGAGTACGCGTATTGAT	6.02	3.64	-0.0445	3.44	-0.0572	5.2	4.79	4.33	1.52	2.95	2.46	3.45	0.722	0.999	1.86	2.96	0.00137	3.59	0.532	4.19
CCTACTGGGCGACGAAAGGTCATTGATTCAGTGA	3.21	3.92	4.32	3.94	-0.175	4.31	2.37	3.74	1.35	2.73	1.64	2.57	-0.823	-0.515	1.98	4.56	0.841	4.47	0.351	3.75
TAGCCTAGGTCATTGGGCTAGTATAGTACGCATC	4.29	3.19	0.404	1.81	-0.386	3.63	2.59	3.08	0.744	1.97	1.65	3.11	0.176	-0.547	0.811	1.4	-0.602	1.91	-0.44	3.46
GCTCGGAGGACAAGGTCACAGCTTTGTCCGTAGA	4.17	3.99	0.175	3.17	0.142	4.56	3.68	4.17	1.12	2.98	0.831	3.16	0.822	-0.625	2.33	3.9	0.00215	4.35	0.243	4.21
TCTCGGAGGACACGAAACGTCAGAGCTCGACATC	0.138	-0.218	-0.617	-0.347	-0.872	-0.13	0.395	0.915	2.04	1.4	1.4	0.0714	-0.35	-0.247	-0.276	-0.408	-0.586	-0.175	-0.713	1.25
CCTAGCAGGCGAGGGTCACTCAAGCATTTCGCTT	1.72	1.44	-0.428	1.56	-1.08	2.63	0.461	1.58	-0.298	1.34	0.277	0.13	-1.61	-1.34	0.73	1.63	-0.241	2.62	-0.425	2.29
TCTGCTATGTCAACGATGGTCAGCTAATCTGCTA	-0.367	-0.339	-1.07	-0.513	-0.553	-0.269	-0.313	0.46	1.01	0.668	0.814	-0.00611	0.00527	-0.18	-1.25	-0.217	-1.19	-0.446	-1.27	0.575
GCTAGTGGGTCAGTAAAAGGTCACACACCGGTCG	4.47	4.77	4.65	4.61	0.38	5.24	6.44	5.98	3.57	5.34	6.37	6.63	1.17	1.14	6.87	5.62	1.8	7.01	2.96	5.12
